Consider 31 compounds from PubChem BioAssay (EPA / NIEHS).

The source made the active and inactive calls. The calls were made as follows: active = hit-call score of the fitted dose curve at least 0.9, where 1 is the maximum; inactive = score below 0.9.

Read-out in this test: succinate dehydrogenase complex iron sulfur subunit B (SDHB), SDHB (gene 6390)
The experiment in a line: LTEA_HepaRG_SDHB: Life Technologies and Expression Analysis (LTEA) Assay for succinate dehydrogenase complex iron sulfur subunit B (SDHB) using HepaRG (AID 2283528). To be noted: mRNA level, 48 h; actives raise or lower the signal. The method, then: LTEA_HepaRG is a cell based, multiplexed-readout assay that uses HepaRG, a human liver cell line, with measurements taken at 48 hours after chemical dosing on a 96-well plate.LTEA_HepaRG_SDHB is one of 102 assay component(s) measured in the LTEA HepaRG cell culture assay. It is a marker of Cell proliferation, survival, death.Data from the assay component LTEA_HepaRG_SDHB was analyzed into 1 endpoint. This assay endpoint, LTEA_HepaRG_SDHB, was analyzed with bidirectional fitting relative to DMSO as the negative control and baseline of activity. Using a type of inducible reporter, measures of mRNA induction for gain or loss-of-signal activity can be used to understand regulation of transcription factor activity. To generalize the intended target to other relatable targets, this assay endpoint is annotated to the oxidoreductase intended target family, where the subfamily is ubiquinone.
A total of 1060 chemcials from the ToxCast library were tested in eight-point concentration-response experiments. Cell culture and cytotoxicity assays were conducted at Thermo Fisher Scientific's Custom Services facility (Madison, WI). A single lot of human HepaRG cells (Thermo Fisher Scientific, Frederick, MD) was used for the cell culture experiments. 96-well format collagen type I coated plates of human HepaRG cells were prepared using established methods. Briefly, cryopreserved HepaRG cells were thawed, plated at a density of approximately 100,000 cells/well in HepaRG Thaw, Plate, and General Purpose media (HPRG770, Thermo Fisher Scientific), and incubated for 48 hours. 0.5% DMSO was selected as vehicle control to balance the requisite need of DMSO in HepaRG cultures to maintain differentiation (for example, baseline metabolism, proportions of hepatocytes vs. cholangiocytes), while enabling further hepatic receptor pathway activation (for example, PXR and CAR) in response to chemical exposure. 48 hours after plating, the culture medium was replaced with HepaRG Serum-Free Incudtion Media. Cells were exposed to each test chemical in duplicate and maintained in CO2 incubators for another 48 hours. Chemical plates were thawed to room temperature and 200x concentrations of treatment groups were prepared. 8-point conentration-reponse curves were made with the highest exposure at 100 uM, followed by half-log dilutions, all in 0.5% DMSO. Each test plate contained variouse controls, induction positive controls (1mM phenobarbital), cytotoxicity positive controls ([…] aflatoxin B1), vehicle controls (0.5% DMSO), and total lysis controls (0.5% DMSO). Cell morphology images were taken using an Essen IncuCyte FLR automated microscope, with six 96-well plates imaged in about 24 minutes. Images were captured and exported and JPEG files. Spent culture media was transfered to black-well plates for the LDH assay, and remaining media was sorted at -80 C for later use. Cells were treated with RLT buffer and frozen until shipped for gene expression analysis. Total RNA was isolated from the cell suspension in 75 uL of Buffer RLT (Qiagen, Germantown, MD 20874) by Quintiles/Expression Analysis (Durham, NC) using a custom isolation procedure. Total RNA from each plate well was transferred to a preamplification plate. Fluidigm's 96.96 Dynamic ArrayTM (Fluidigm, Amsterdam, the Netherlands) technology was used for gene expression analyses by quantitative reverse transcription polymerase chain reaction (qRT-PCR, performed by Quintiles/Expression Analysis, Durham, NC)89. Standard TaqManTM Assays (Applied Biosystems/ThermoFisher Scientific, Foster City, CA) were used to assess the expression of 93 genes selected based on their selectivity and sensitivity to important hepatic receptors known to be modulated by environmental chemicals; importance in human hepatocyte functionality; and hepatotoxicity. […]
Take `ClC1(Cl)C2(Cl)C3(Cl)C4(Cl)C(Cl)(Cl)C5(Cl)C3(Cl)C1(Cl)C5(Cl)C24Cl` (stereo unspecified): the call was inactive.
In general, AC50 refers to the midpoint of the concentration-response curve, whichever way the signal moves. With `C=C(C)C(=O)[O][Sn]([CH2]CCC)([CH2]CCC)[CH2]CCC`, the AC50 was 94.1 µM (active).
`C[C@@H]1C[C@@H]([C@H](O)CC2CC(=O)NC(=O)C2)C(=O)[C@@H](C)C1`: the AC50 was 50 µM (active).
With `O=c1[nH]c(=O)[nH]c(=O)[nH]1`, the compound was classed as inactive.
Same read-out and setting: then `CCC(C)(C)c1ccc(O)c(C(C)(C)CC)c1`, with “inactive”.
As to `CCN1CCC2(CC1)COc1cc3c(cc12)N(C(=O)c1ccc(-c2ccc(-c4nnc(C)o4)cc2C)cc1)CC3`, the AC50 is 24.8 µM (active).
For the compound `COc1cc(-c2ccc(N)c(OC)c2)ccc1N`, the result was inactive.
Same read-out and setting: then `O=C(Nc1ccc2[nH]ccc2c1)c1cc2cc(F)ccc2n1Cc1cccc(F)c1`, with “inactive”; and `CCCCCCCCc1ccc(O)cc1`, with “inactive”.
Same read-out and setting: then `CCOP(=S)(OCC)Oc1nc(Cl)c(Cl)cc1Cl`, with “inactive”; and `Oc1cccc2cccnc12`, with “inactive”; and `Cn1sc(Cl)cc1=O`, with “inactive”.
Regarding `CN(C)N=O`, the compound was called inactive.
On the same count and under the same terms, to `C[C@]12CCC(=O)C[C@@H]1CC[C@@H]1[C@@H]2CC[C@]2(C)[C@@H](O)CC[C@@H]12` belongs “inactive”; to `C=CC(=O)OCCCCCC(C)C`, “inactive”; to `CCOP(=S)(OCC)SCSP(=S)(OCC)OCC`, “inactive”.
Consider `ClCC(Cl)CCl`, for which the call was inactive.
Still for that read-out and setting: to `O=C(O)C(Cl)(Cl)Cl` belongs “inactive”.
Take `O=C(O)C(F)(F)C(F)(F)C(F)(F)C(F)(F)C(F)(F)C(F)(F)C(F)(F)C(F)(F)C(F)(F)C(F)(F)F`: the compound was called inactive.
Still for that read-out and setting: to `O=C(O)C(F)(F)C(F)(F)C(F)(F)C(F)(F)C(F)(F)C(F)(F)F` belongs “inactive”.
For `CC(=O)[O][Hg][c]1ccccc1`, the AC50 is 26.2 µM (active).
Take `NC(=O)O`: the outcome was inactive.
On to `Cc1ccccc1N`, for which the call was inactive.
Take `CC(C)(OO)c1ccccc1`: the result was inactive.
As to `O=C1C2(Cl)C3(Cl)C4(Cl)C(Cl)(Cl)C5(Cl)C3(Cl)C1(Cl)C5(Cl)C24Cl` (stereo unspecified), the AC50 was 91.6 µM (active).
Consider `CC(C)(C)c1cc(O)ccc1O`, for which the compound was called inactive.
On the same count and under the same terms, then `CC(C)(C)CC(C)(C)c1ccc(O)cc1`, with “inactive”; and `CC12CC1(C)C(=O)N(c1cc(Cl)cc(Cl)c1)C2=O` (stereo unspecified), with “inactive”.
Take `CC(C)(c1ccccc1)c1ccc(O)c(C(C)(C)c2ccccc2)c1`: the compound was classed as inactive.
Still for that read-out and setting: then `CCC(=O)C(CC(C)N(C)C)(c1ccccc1)c1ccccc1` (stereo unspecified), with “inactive”.
As for `O=[N+]([O-])c1ccc(O)c([N+](=O)[O-])c1`, the concentration at half-maximal activity (AC50) is 13 µM (active).
